Data as given in PubChem BioAssay (EPA / NIEHS).
Active and inactive are the calls of the source. How the source made its calls: active means hit-call score of the fitted dose curve at least 0.9, where 1 is the maximum; inactive means score below 0.9.

Assay: ATG_TGFb_CIS: Attagene CIS-FACTORIAL HepG2 Assay for human Transforming Growth Factor (TGF) (AID 2282967)
Settings: HepG2 Attagene CIS TGFb reporter, mRNA transcription; actives raise or lower the signal
Description: ATG_CIS is a cell-based, multiplexed-readout assay that uses HepG2, a human liver cell line, with measurements taken at 24 hours after chemical dosing in a 24-well plate.ATG_TGFb_CIS is one of 52 assay component(s) measured or calculated from the ATG_CIS assay. It is designed to make measurements of mRNA induction, a form of inducible reporter, as detected with fluorescence intensity signals by Reverse transcription polymerase chain reaction (RT-PCR) and Capillary electrophoresis technology.Data from the assay component ATG_TGFb_CIS was analyzed into 1 assay endpoint. This assay endpoint, ATG_TGFb_CIS, was analyzed with bidirectional fitting relative to DMSO as the negative control and baseline of activity. Using a type of inducible reporter, measures of mRNA for gain or loss-of-signal activity can be used to understand the reporter gene at the transcription factor-level as they relate to the gene TGFB1. Furthermore, this assay endpoint can be referred to as a primary readout, because this assay has produced multiple assay endpoints where this one serves a reporter gene function. To generalize the intended target to other relatable targets, this assay endpoint is annotated to the growth factor intended target family, where the subfamily is transforming growth factor beta.
Human liver HepG2 cells are transiently transfected with multiple reporter transcription units (MRTUs) in 6-well plates using FuGene 6 reagent (Roche; 3 ml FuGene/1 mg DNA). The MRTU constructs are regulated by a cis-regulating element (promoter). […] A major difference between the CIS and TRANS system is that in CIS activities of endogenous TFs are measured, whereas the TRANS assay evaluates changes in activities of exogenous, chimeric NR-Gal4 proteins. […] At the end of 24 hour incubation, total RNA was isolated using TriZol reagent (Invitrogen). The isolated RNA is then reverse-transcribed using oligo(dT) primer and Mo-MLV reverse transcriptase (Invitrogen) with DNAse I (Ambion) treatment for 30 min. The one-tenth of the produced cDNA was amplified by PCR using Taq DNA polymerase (Invitrogen) and two reporter sequence-specific primers. The PCR products were fluorescently labeled by primer extension with 6-arboxyfluorescein (6-FAM) 5'-labeled reporter sequence-specific primer (2 min at 95 C, 20 s at 68 C and 10 min at 72 C) and these products were digested with 5U of HpaI (New England Biolabs) for 2h at 37 C. The fragments were purified using Qiaquick PCR columns (Qiagen), analyzed on an ABI 3130xL genetic analyzer (Applied Biosystems) with peak positions identified by using a set of X-rhodamine (ROX)-labeled MapMarker1000 molecular weight standards (BioVentures). The raw capillary electrophoresis data was processed using Attagraph software (Attagene).

Compound | outcome | AC50
CCC1CCCCC1 | inactive | –
Cc1ccc(N)c(S(=O)(=O)O)c1 | inactive | –
c1ccc(CCc2ccccc2)cc1 | inactive | –
O=C(O)CCCCCCCCC(=O)O | inactive | –
CCCOC(=O)c1c(Cl)c(Cl)c(Cl)c(Cl)c1C(=O)OCCC | inactive | –
C=C(C)[C@@H]1CC=C(C)C(=O)C1 | inactive | –
CCCCCCCCN1CCCC1=O | inactive | –
CCCN(CCC)S(=O)(=O)c1ccc(C(=O)O)cc1 | inactive | –
O=C1CCCC=CCCCCCCCCCC1 | inactive | –
O=C(CC(=O)c1ccccc1)c1ccccc1 | inactive | –
CC(=O)Nc1ccc(C(=O)CCl)cc1 | inactive | –
Cc1cc(C)nc(NS(=O)(=O)c2ccc(N)cc2)n1 | inactive | –
Cc1cc(=O)oc2cc(N(C)C)ccc12 | inactive | –
CCCCCCCCCCCCS(=O)(=O)Cl | inactive | –
C=Cc1ccc(C(C)(C)C)cc1 | inactive | –
O=C(O)CNc1ccccc1 | inactive | –
COCCc1ccc(OCC(O)CNC(C)C)cc1 (stereo not given) | inactive | –
C=CCOC(=O)CCCCCC | – | 0.0799 µM (active)
C=CCCCCCCCCCC | inactive | –
NCCNc1cccc2ccccc12 | inactive | –

Compound | outcome | AC50
COc1ccc(COC(C)=O)cc1 | inactive | –
CN(C)CCOC(C)(c1ccccc1)c1ccccn1 (stereo not given) | inactive | –
CCOC(=O)CN | inactive | –
ClC(c1ccccc1)(c1ccccc1)c1ccccc1 | inactive | –
CCC1(c2ccccc2)C(=O)NCNC1=O | inactive | –
Oc1c(Cl)cc(Cl)c(Cl)c1Cc1c(O)c(Cl)cc(Cl)c1Cl | inactive | –
CC(=O)OCCCc1ccccc1 | inactive | –
Cc1ccc(S(=O)(=O)Oc2ccc(N=Nc3ccc(-c4ccc(N=Nc5c(O)ccc6cc(S(=O)(=O)O)cc(S(=O)(=O)O)c56)c(C)c4)cc3C)cc2)cc1 | – | 40.6 µM (active)
N#Cc1ccc(CC(=O)c2cccc(C(F)(F)F)c2)cc1 | inactive | –
O=C(Nc1ccc([N+](=O)[O-])cc1)Nc1ccc([N+](=O)[O-])cc1 (tested in a mixture with another compound) | inactive | –
C=CC(=O)OCCCC | inactive | –
O=C(Nc1ccc2c(c1)Cc1ccccc1-2)C(F)(F)F | inactive | –
CC1CC(O)CC(C)(C)C1 (stereo not given) | inactive | –
CCCCC1(COC(=O)CCC(=O)O)C(=O)N(c2ccccc2)N(c2ccccc2)C1=O | inactive | –
O=C(O)c1cccnc1C(=O)O | inactive | –
O=CCc1ccccc1 | inactive | –
CCCCCCCC/C=C\CCCCCCCC(=O)OCC | inactive | –
Cc1cccc(Nc2ccccc2)c1 | inactive | –
COC(CC(C)CCCC(C)(C)O)OC (stereo not given) | inactive | –
COCCOC(=O)c1ccccc1C(=O)OCCOC | inactive | –
